Structures are written as SMILES. For part of these data: Potency and affinity values are given separately.

The values that follow come from ChEMBL document CHEMBL4296182, “CO-ADD screening of NIH NCI Diversity Set V”.

The test system of one assay is Staphylococcus aureus. Briefly: Antibacterial activity against Staphylococcus aureus MRSA ATCC 43300 (CO-ADD:GP_020); MIC in CAMBH media using NBS plates, by Resazurin F(560/590). It counts as functional. The conditions noted are these: Concentration 20 uM, ASSAY_TEST Inhibition of Bacterial Growth, detection method Resazurin, Fluorescence (ex560/em590), MEDIA CAMHB, plate type 384well, CORNING #3640, time 18 hr.

Another assay deals with Acinetobacter baumannii. Kind of assay: Antibacterial activity against Acinetobacter baumannii ATCC 19606 (CO-ADD:GN_034); MIC in CAMBH media using NBS plates, by Resazurin F(560/590). It counts as functional. Conditions: Concentration 20 uM, ASSAY_TEST Inhibition of Bacterial Growth, detection method Resazurin, Fluorescence (ex560/em590), MEDIA CAMHB, plate type 384well, CORNING #3640, time 18 hr.

A further assay has as its system Escherichia coli. Briefly: Antibacterial activity against Escherichia coli ATCC 25922 (CO-ADD:GN_001); MIC in CAMBH media using NBS plates, by Resazurin F(560/590). It counts as functional. Conditions: Concentration 20 uM, ASSAY_TEST Inhibition of Bacterial Growth, detection method Resazurin, Fluorescence (ex560/em590), MEDIA CAMHB, plate type 384well, CORNING #3640, time 18 hr.

The test system of another assay is Klebsiella pneumoniae. Conditions: Concentration 20 uM; ASSAY_TEST Inhibition of Bacterial Growth; detection method Absorption (OD600); MEDIA CAMHB; plate type 384well; NBS; CORNING #3640; time 18 hr.
In a further assay the test system is Candida albicans. Conditions: 20 µM.
In the next assay the test system is Cryptococcus neoformans. The conditions noted are these: Concentration 20 uM; ASSAY_TEST Inhibition of Fungal Growth; detection method Resazurin; Absorption (OD600-OD570); plate type 384well; NBS; CORNING #3640.

For the compound `Nc1ncnc2c1ncn2C1OC(CO)C(O)C1N` (stereo not given), the Inhibition in the assay on Staphylococcus aureus was -5.5%; with Acinetobacter baumannii, -14.65%; in the assay on Escherichia coli, 5.58%; in the assay on Klebsiella pneumoniae it was 3.14%; with Candida albicans, -0.11%; in the assay on Cryptococcus neoformans it was -5.11%.
`CCC(CNc1cc(OC)cc2cccnc12)NC1CCCCC1` (stereo not given): the Inhibition in the assay with Staphylococcus aureus was 4.02%; with Acinetobacter baumannii it was 11.06%; with Escherichia coli, 4.95%; in the assay on Klebsiella pneumoniae, 14.97%; in the assay on Candida albicans, -0.36%; in the assay on Cryptococcus neoformans, -7.8%.
In the case of `CCCCNc1nc(N)ncc1[N+](=O)[O-]`, the Inhibition with Staphylococcus aureus was 5.28%; in the assay with Acinetobacter baumannii, -8.97%; in the assay on Escherichia coli, 14%; with Klebsiella pneumoniae it was 10.57%; in the assay on Candida albicans, 8.4%; in the assay with Cryptococcus neoformans, -15.62%.
For `c1ccc(-c2nnc3nc(N4CCCCC4)nc(N4CCCCC4)n23)cc1`, the Inhibition in the assay with Staphylococcus aureus is -3.53%; in the assay with Acinetobacter baumannii, -1.96%; in the assay with Escherichia coli, 14.28%; in the assay on Klebsiella pneumoniae it was 1.6%; with Candida albicans it was 1.09%; in the assay on Cryptococcus neoformans, -15.11%.
With `CC(=O)NCC(=O)O.CN(C)CCC1c2ccc(Cl)cc2CCc2cccnc21` (stereo not given) [CLOSIRAMINE ACETURATE], the Inhibition in the assay with Staphylococcus aureus is 15.26%; in the assay with Acinetobacter baumannii, -11.76%; in the assay with Escherichia coli it was 19.15%; with Klebsiella pneumoniae, 8.33%; in the assay with Candida albicans, -2.05%; in the assay on Cryptococcus neoformans, -9.31%.
`O=c1ccn2c(n1)SC(c1ccccc1)C2` (stereo not given): the Inhibition in the assay on Staphylococcus aureus was 9.54%; in the assay on Acinetobacter baumannii, 7.52%; with Escherichia coli it was 0.87%; in the assay on Klebsiella pneumoniae, 5.49%; in the assay on Candida albicans, 4.6%; in the assay on Cryptococcus neoformans, -10.89%.
In the case of `O=C(O)c1ccc2c(c1Nc1ccccc1)C(=O)c1ccccc1C2=O`, the Inhibition in the assay with Staphylococcus aureus is 9.32%; with Acinetobacter baumannii, -23.2%; with Escherichia coli it was 18.5%; with Klebsiella pneumoniae it was 7%; with Candida albicans it was 1.26%; in the assay with Cryptococcus neoformans, -10.37%.
On to `C[C@@]1(c2ccccc2)O[C@@H]2C[C@H]3[C@@H]4CCC5=CC(=O)C=C[C@]5(C)[C@@]4(F)[C@@H](O)C[C@]3(C)[C@]2(C(=O)CO)O1` [AMCINAFIDE], for which the Inhibition is 5.72% in the assay on Staphylococcus aureus; -8.64% with Acinetobacter baumannii; 8.97% with Escherichia coli; 3.86% with Klebsiella pneumoniae; 4.92% in the assay with Candida albicans; -9.65% in the assay with Cryptococcus neoformans.
Take `O=C(O)c1ccc(OCCOc2ccccc2)cc1`: the Inhibition is -1.13% in the assay on Staphylococcus aureus; -7.25% in the assay with Acinetobacter baumannii; 7.53% with Escherichia coli; 15.54% with Klebsiella pneumoniae; 7.45% with Candida albicans; -11.92% with Cryptococcus neoformans.
As for `Cc1c(NC(=O)Nc2c(Cl)cccc2Cl)c(=O)n(-c2ccccc2)n1C`, the Inhibition was 9.25% with Staphylococcus aureus; 9.07% with Acinetobacter baumannii; 6.32% with Escherichia coli; 8.26% in the assay with Klebsiella pneumoniae; -0.35% in the assay on Candida albicans; -0.01% in the assay on Cryptococcus neoformans.
In the case of `COC(=O)C1(C)Cc2cc(OC(C)=O)c(OC(C)=O)cc2N1` (stereo not given), the Inhibition is 12.77% in the assay with Staphylococcus aureus; 0.02% in the assay with Acinetobacter baumannii; 8.98% in the assay with Escherichia coli; 5.52% in the assay with Klebsiella pneumoniae; -3.71% in the assay with Candida albicans; -8.65% in the assay with Cryptococcus neoformans.
Regarding `O=[N+]([O-])c1ccc2c3ccccc3[s+]([O-])c2c1` (stereo not given), the Inhibition is 5.76% with Staphylococcus aureus; 5.87% in the assay with Acinetobacter baumannii; 8.3% with Escherichia coli; 9.17% with Klebsiella pneumoniae; 6.79% in the assay with Candida albicans; -11.15% in the assay on Cryptococcus neoformans.
`c1ccc(-c2nnc3oc(-c4cccs4)nn23)cc1`: the Inhibition in the assay with Staphylococcus aureus is -2.52%; in the assay on Acinetobacter baumannii, -16.04%; in the assay on Escherichia coli, 4.88%; in the assay with Klebsiella pneumoniae, 16.29%; in the assay with Candida albicans, 19.4%; with Cryptococcus neoformans, 28.69%.
In the case of `CCCCCCC(C)OC(=O)c1ccccc1C(=O)O` (stereo not given), the Inhibition with Staphylococcus aureus was 12.97%; in the assay on Acinetobacter baumannii, -3.64%; with Escherichia coli, -2.32%; in the assay on Klebsiella pneumoniae, 24.05%; in the assay on Candida albicans, 18.6%; with Cryptococcus neoformans, -16.02%.
As to `Nc1ccc(NC(=O)Nc2ccc(N)cc2)cc1`, the Inhibition was -0.09% in the assay with Staphylococcus aureus; -11.79% in the assay with Acinetobacter baumannii; 5.61% with Escherichia coli; 0.94% in the assay with Klebsiella pneumoniae; -2.34% with Candida albicans; -9.22% with Cryptococcus neoformans.
With `CC(=O)Nc1nc(C)c(CCC2OCCO2)c(O)n1`, the Inhibition in the assay with Staphylococcus aureus is 4.85%; in the assay on Acinetobacter baumannii it was 12.66%; in the assay on Escherichia coli, -15.79%; in the assay on Klebsiella pneumoniae, 16.29%; in the assay on Candida albicans, 5.32%; in the assay on Cryptococcus neoformans, 22%.
As to `CC(C)(C)c1ccc(OC(=O)c2ccccc2)cc1`, the Inhibition in the assay on Staphylococcus aureus was -7.46%; in the assay with Acinetobacter baumannii it was 6.71%; in the assay with Escherichia coli, 7.42%; in the assay on Klebsiella pneumoniae, 8.33%; with Candida albicans it was 9.75%; with Cryptococcus neoformans it was -15.41%.
For `COc1cc(/C=C2\CCOC2=O)cc(OC)c1OC`, the Inhibition with Staphylococcus aureus was 4.75%; in the assay on Acinetobacter baumannii it was 13.86%; in the assay on Escherichia coli it was 8.29%; with Klebsiella pneumoniae, 12.15%; in the assay on Candida albicans, 2.88%; in the assay with Cryptococcus neoformans, -2.47%.
As to `Cc1ccc(Cl)cc1NC(=O)N(C)CCO`, the Inhibition was -6.32% in the assay with Staphylococcus aureus; 12.85% in the assay with Acinetobacter baumannii; -9.79% with Escherichia coli; 13.54% with Klebsiella pneumoniae; 6.98% in the assay with Candida albicans; -5.5% in the assay on Cryptococcus neoformans.
With `Cn1ncc2c(Nc3cccc(Cl)c3)nc(Nc3cccc(Cl)c3)nc21`, the Inhibition was 15.88% with Staphylococcus aureus; -2.31% in the assay with Acinetobacter baumannii; 4.26% in the assay on Escherichia coli; 11.58% with Klebsiella pneumoniae; -1.22% with Candida albicans; -11.25% with Cryptococcus neoformans.
`CCN(CC)CCNC(=O)c1ccc(NCN2C(=O)NC(c3ccccc3)(c3ccccc3)C2=O)cc1`: the Inhibition was 12.78% in the assay on Staphylococcus aureus; -11.12% with Acinetobacter baumannii; 11.42% with Escherichia coli; 8.03% in the assay with Klebsiella pneumoniae; 1.74% in the assay with Candida albicans; -3.88% in the assay with Cryptococcus neoformans.
Regarding `CCOC(=O)C(=O)Cc1nc2ccccc2s1`, the Inhibition in the assay on Staphylococcus aureus is 2.9%; in the assay with Acinetobacter baumannii, -6.12%; in the assay with Escherichia coli it was 10.05%; in the assay on Klebsiella pneumoniae it was 6.52%; in the assay on Candida albicans it was 16%; with Cryptococcus neoformans it was -6.27%.
As to `c1ccc(Sc2ncccn2)nc1`, the Inhibition with Staphylococcus aureus is 20.57%; in the assay on Acinetobacter baumannii, -8.37%; with Escherichia coli it was 7.64%; in the assay with Klebsiella pneumoniae it was 5.74%; with Candida albicans, 3.74%; in the assay with Cryptococcus neoformans, -10.47%.
Take `CCOc1ccc(NC(=O)Nc2cc(C(C)C)ccc2C)cc1`: the Inhibition in the assay with Staphylococcus aureus is -18.22%; in the assay with Acinetobacter baumannii it was 0.23%; with Escherichia coli it was -12.49%; in the assay with Klebsiella pneumoniae it was 0.84%; with Candida albicans, 0.78%; with Cryptococcus neoformans, 21.16%.
Regarding `CCOC(=O)C(=O)C1C(=O)Nc2ccccc21` (stereo not given), the Inhibition is 11.5% with Staphylococcus aureus; 4.6% in the assay with Acinetobacter baumannii; -3.33% with Escherichia coli; 15.66% with Klebsiella pneumoniae; 13.9% in the assay on Candida albicans; -6.08% in the assay on Cryptococcus neoformans.
